The values that follow come from PubChem BioAssay AID2551 (National Center for Advancing Translational Sciences (NCATS), 2010).

Each structure is given as a SMILES string. Several values for one entry are separate records, joined by “and”; a condition that tells them apart may be missing. Equal entries are not always repeated. The campaign covered roughly 310,000 compounds. About 17,000 (5.5%) were called active. Another 11% or so got no clear call; they are omitted. Calls follow the shape of the dose curve; as a rule, active = well fitted inhibition curve with a large enough effect; inconclusive = small, poorly fitted or top-dose-only effect, or effect the other way; inactive = no such curve, though single readings can be large or run the other way. For the sample, actives were picked, then their nearest neighbours and some compounds at random. Some structures have more than one record in an assay (separate samples or runs), and their calls can disagree.
% is scaled to controls: 0 for no effect and ±100 for the full control effect; potency is read from the fitted curve at half-maximal effect.

Nuclear receptor ROR-gamma (Mus musculus), sequence (P51450 whole entry, looked up, the tested form may be a part): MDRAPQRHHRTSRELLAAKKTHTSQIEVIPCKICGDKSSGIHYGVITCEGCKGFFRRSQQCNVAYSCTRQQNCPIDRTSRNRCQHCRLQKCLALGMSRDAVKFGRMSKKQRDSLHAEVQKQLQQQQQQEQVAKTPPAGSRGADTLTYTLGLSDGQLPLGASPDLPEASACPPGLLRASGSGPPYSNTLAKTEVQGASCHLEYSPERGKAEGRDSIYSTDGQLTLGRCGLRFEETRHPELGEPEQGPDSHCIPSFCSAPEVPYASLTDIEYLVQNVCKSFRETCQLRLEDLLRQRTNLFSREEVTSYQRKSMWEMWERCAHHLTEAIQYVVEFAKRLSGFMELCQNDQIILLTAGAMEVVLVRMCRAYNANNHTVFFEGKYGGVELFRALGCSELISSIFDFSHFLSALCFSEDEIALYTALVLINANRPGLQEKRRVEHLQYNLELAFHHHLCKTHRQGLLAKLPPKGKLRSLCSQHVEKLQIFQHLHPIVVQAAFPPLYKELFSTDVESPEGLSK

The target of this assay is Nuclear receptor ROR-gamma (Mus musculus) (UniProt P51450). Description: qHTS for inhibitors of ROR gamma transcriptional activity. Also: nearly all actives have a fitted effect of over 60% in size. The conditions noted are these: Drosophila S2 Gal4-RORgamma UAS-luciferase reporter, 20 h; series mostly up to 53.6 µM; activity change, negative = inhibition: at the top concentration. The gist of the method:
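Drosophila S2 cells stably expressing Gal4-DBD/mouse RORγ fusion under metallothionein promoter plus UAS-luciferase; compound 1 h, then 700 uM CuSO4 induction for 20 h at ambient temperature; inhibition read as reduced luminescence.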
(qHTS replaces the single test concentration by a dilution series.)
Consider `O=[N+]([O-])c1ccc(N/N=C/c2ccccc2)cc1`, for which the “activity change, negative = inhibition” value was -1.85% (inactive).

Consider `Cc1cc(C(=O)NCCCc2ccccc2)no1`, for which the “activity change, negative = inhibition” value was 17.6% (inactive).

In the case of `COc1ccc(CCNC(=O)CS(=O)(=O)Cc2nc(-c3ccc(C)cc3)oc2C)cc1OC`, the “activity change, negative = inhibition” value is -11.7% (inactive).

As to `O=c1oc2ccccc2cc1-c1cn(-c2ccccc2)c(=S)[nH]1`, the Potency is 1.26 µM (active).

For the compound `Cc1cc(C)c2c(-c3ccc(F)cc3)c(C#N)c(=O)n(C)c2n1`, the “activity change, negative = inhibition” value is -20% (inactive).

On to `COC(=O)c1c(NC(=O)c2ccc(S(=O)(=O)N3CCOCC3)cc2)sc2c1CCN(C(C)C)C2`, for which the “activity change, negative = inhibition” value is -7.46% (inactive).

For the compound `COc1cccc2cc(C(=O)NCc3ccc(C)cc3)c(=N)oc12`, the “activity change, negative = inhibition” value was -13.8% (inactive).

On to `CCc1[nH]nc(C(=O)N2CCCC(CO)(Cc3ccc(F)cc3F)C2)c1C` (stereo not drawn), for which the “activity change, negative = inhibition” value is 22% (inactive).

On to `Cc1ccc(C(=O)Cn2cccn2)cc1`, for which the “activity change, negative = inhibition” value is 0.557% (inactive).

Turning to `Cc1cc(CNC(=O)C2CCC(=O)N(CCc3ccc(Cl)cc3)C2)no1` (stereo not drawn), the “activity change, negative = inhibition” value is 0.942% (inactive).

As to `COC(=O)Cn1c2ccc(C)cc2c2nc(C)sc21`, the “activity change, negative = inhibition” value is 3.75% (inactive).

On to `O=C(/C=C/c1ccc(Cl)c([N+](=O)[O-])c1)c1cccnc1`, for which the “activity change, negative = inhibition” value was -10.5% (inactive).

As to `O=C(NCCCn1ccnc1)Nc1ccc(Cl)cc1Cl`, the “activity change, negative = inhibition” value is 1.19% (inactive).

In the case of `O=C(Cc1ccc(Br)cc1)N1CCN(c2ccccn2)CC1`, the “activity change, negative = inhibition” value is 18.4% (inactive).

Regarding `C=CCc1c(C)nc2cc(-c3ccccc3)[nH]n2c1=O`, the “activity change, negative = inhibition” value was -22.1% (inactive).

Consider `Cc1cccc(OCC(=O)NCCNC(=O)c2cccnc2)c1`, for which the “activity change, negative = inhibition” value is -13.4% (inactive).

Take `CCOC(=O)c1ccc(NC(=S)Nc2cc(C)cc(C)n2)cc1`: the Potency is 2 µM (active).

For `COC(=O)c1ccc(NC(=S)Nc2cccc(C)n2)cc1`, the Potency was 2 µM (active).

For `O=C(NCc1ccco1)/C(=C\c1cccc([N+](=O)[O-])c1)NC(=O)c1ccco1`, the “activity change, negative = inhibition” value is 0.141% (inactive).

As to `c1c2c(cc3sc(N4CCCCC4)nc13)OCCO2`, the Potency was 0.794 µM (active).

As to `CN(CCOc1ccccc1)Cc1nc2cc(Cl)ccc2c(=O)[nH]1`, the Potency is 4.47 µM (active).

Take `Cc1ccc(NC(=O)CSCC(=O)NC2CCCCC2)cc1`: the “activity change, negative = inhibition” value is -0.956% (inactive).

Consider `COc1ccc(S(=O)(=O)NCC(=O)NC2CC2)cc1OC`, for which the “activity change, negative = inhibition” value was 3.62% (inactive).

With `CCC(C)N(C)C1CCN(C(=S)Nc2ccc(OC)cc2)CC1` (stereo not drawn), the “activity change, negative = inhibition” value was -3.42% (inactive).

On to `COc1ccc(O)c(/C=N/N=C/c2cccc([N+](=O)[O-])c2)c1`, for which the “activity change, negative = inhibition” value is -10.9% (inactive).

Turning to `CC(NC(=S)Nc1ccccc1)C(c1cccs1)N1CCOCC1` (stereo not drawn), the Potency is 11.2 µM (active).

As for `COc1ccc(C(=O)c2c(C)c(CCC#N)n3ccccc23)c(OC)c1`, the “activity change, negative = inhibition” value was 3.97% (inactive).

`COc1cc(C(=S)N2CCOCC2)cc(OC)c1OC(=O)c1ccc([N+](=O)[O-])cc1[N+](=O)[O-]`: the activity change, negative = inhibition was -8.5% [at 1.91 µM] (inactive).

Consider `COc1cccc(N2C(=O)CN(Cc3ccccc3)C2=S)c1`, for which the “activity change, negative = inhibition” value is -4.86% (inactive).

`Cc1ccc(OCC(=O)NC(C)c2ccccc2)c([N+](=O)[O-])n1` (stereo not drawn): the “activity change, negative = inhibition” value was -4.48% (inactive).

As for `CCCCn1c(=S)[nH]c2ccccc2c1=O`, the Potency is 2.82 µM (active).

Consider `CC(C)[C@H](NC(=O)N1CCn2c1nc1ccccc12)C(=O)NCc1ccc2c(c1)OCO2`, for which the “activity change, negative = inhibition” value is -24.8% (inactive).

`C/C(=N\NC(N)=S)c1cccnc1`: the “activity change, negative = inhibition” value was -8.34% (inactive).

`COc1ccc(COC(=O)N/N=C(\C)CC(=O)Nc2ccc(Cl)cc2)cc1`: the activity change, negative = inhibition was 5.64% [at 10 µM] (inactive).

`CC(C)c1ccc(N(C(=O)c2ccco2)C(C(=O)NC2CCCC2)c2cccnc2)cc1` (stereo not drawn): the “activity change, negative = inhibition” value was 17.8% (inactive).

For the compound `COC(=O)Nc1nc2ccc(Sc3ccccc3)cc2[nH]1`, the Potency result was “inactive and 6.31 µM (active)”.

With `COc1ccc(NS(=O)(=O)c2ccc(Oc3c(C#N)cccc3C#N)cc2)cc1`, the Potency is 7.94 µM (active).

Consider `Cn1nnc(NC(=O)CSc2ncn[nH]2)n1`, for which the “activity change, negative = inhibition” value was 24.3% (inactive).

`CCC(C(=O)NCCC(C)C)N(Cc1ccccc1Cl)C(=O)c1snc(C(N)=O)c1N` (stereo not drawn): the “activity change, negative = inhibition” value was 9.6% (inactive).

With `CC1=C(C(N)=O)C(c2ccc3c(c2)OCO3)n2nc(-c3cccc(C)c3)nc2N1` (stereo not drawn), the Potency was 5.62 µM (active).

Consider `COC(=O)c1ccc(Nc2ncnc3sccc23)cc1`, for which the “activity change, negative = inhibition” value was 38.8% (inactive).

For the compound `Cc1cc(C(=O)CCl)c(C)n1CC1COc2ccccc2O1` (stereo not drawn), the Potency is 10 µM (active).

Turning to `C/C(=N\NC(=O)C(N)=O)c1ccc2c(c1)OCCO2`, the “activity change, negative = inhibition” value is 28.9% (inactive).

`Nc1nc(Nc2ccccc2F)nc(NC2CCCCC2)c1[N+](=O)[O-]`: the “activity change, negative = inhibition” value is 16.6% (inactive).

Regarding `COc1ccc(N2C(=O)CN=C2Nc2cccc(C)c2C)cc1OC`, the “activity change, negative = inhibition” value was 5.1% (inactive).

With `Cc1ccc(C(=O)NCC(=O)NCc2cc(=O)n(C)c(=O)n2C)cc1`, the “activity change, negative = inhibition” value was -10.6% (inactive).

In the case of `CCc1cccc(CC)c1NC(=S)Nc1ccc2cn[nH]c2c1`, the “activity change, negative = inhibition” value is -26.6% (inactive).

On to `CC1(C)Oc2ccc3ccc(=O)oc3c2/C(=N/O)C1=O`, for which the “activity change, negative = inhibition” value was -6.38% (inactive).

For the compound `CCN(C(=O)Cc1c(C(=O)O)n(CC)c2ccccc12)c1ccccc1C`, the “activity change, negative = inhibition” value was 30.5% (inactive).

Consider `C/C(=N\NC(=O)c1ccccc1C)c1ccc(N2CCOCC2)cc1`, for which the “activity change, negative = inhibition” value is 8.86% (inactive).

With `CCn1cc(C(=O)N[C@@H](C)C(=O)NCCO)c(=O)c2cc3c(cc21)OCO3`, the “activity change, negative = inhibition” value was 1.23% (inactive).

With `Cc1ccc(Nc2nc(-c3ccc(O)cc3O)cs2)nc1`, the Potency is 8.91 µM (active).

As to `Cc1c(C(C)(C)O)[nH]c2ccc(C#N)cc12`, the “activity change, negative = inhibition” value was 14.1% (inactive).
